We go through 11 compounds from PubChem BioAssay (NCATS).

Results filed as inconclusive are left out. Active and inactive are the calls of the source. Unless noted, calls come from the whole dose curve; as a rule, active = well fitted curve in the direction sought with a large enough effect; inconclusive = small, poorly fitted or top-dose-only effect, or another doubt; inactive = no such curve, though single readings can be large; an effect the other way counts as inactive or inconclusive.

Experiment [1] addresses Aldehyde dehydrogenase, mitochondrial (Homo sapiens) (UniProt P05091). The experiment is described as follows: qHTS for Inhibitors of the Aldehyde Dehydrogenase Family (ALDH2) Validation screens (AID 2061302; active = well fitted inhibition curve with a large enough effect; title and protocol of this record describe different tests; note: potency is the fitted concentration of half-maximal effect). To be noted: ALDH inhibition qHTS; series mostly up to 42.6 µM.
The target of experiment [2] is Retinaldehyde dehydrogenase 3 (Homo sapiens) (UniProt P47895). The experiment can be described thus: qHTS for Inhibitors of the Aldehyde Dehydrogenase Family (ALDH1A3) Validation screen (AID 2061312). Note: nearly all actives have a fitted effect of over 45% in size. To be noted: ALDH1A3 enzyme inhibition qHTS validation, fluorescence; series mostly up to 84.7 µM. For orientation: qHTS replaces the single test concentration by a dilution series.

In experiment [3] the target is Aldehyde dehydrogenase, mitochondrial (Homo sapiens) (UniProt P05091). The experiment is described as follows: qHTS for Inhibitors of the Aldehyde Dehydrogenase Family (ALDH2) Confirmatory screens (AID 2061303; active = well fitted inhibition curve with a large enough effect; title and protocol of this record describe different tests; note: potency is the fitted concentration of half-maximal effect; nearly all actives have a fitted effect of over 45% in size). The following applies: ALDH inhibition qHTS; series mostly up to 45.4 µM.
Experiment [4] can be described thus: qHTS for Inhibitors of the Aldehyde Dehydrogenase Family (ALDH1A2, ALDH1A3, ALDH2, ALDH3A1) (AID 2061307). Note: test system not described further here; potency is the fitted concentration of half-maximal effect; nearly all actives have a fitted effect of over 50% in size. The following applies: ALDH inhibition qHTS; series mostly up to 50.3 µM.
The target of experiment [5] is Aldehyde dehydrogenase, mitochondrial (Homo sapiens) (UniProt P05091). The experiment can be described thus: qHTS for Inhibitors of the Aldehyde Dehydrogenase Family (ALDH2) Primary screen (AID 2061308). Note: nearly all actives have a fitted effect of over 55% in size. Note: potency is the fitted concentration of half-maximal effect. The following applies: ALDH2 enzyme inhibition qHTS, 1536-well; series mostly up to 56 µM.
Experiment [6] deals with Retinal dehydrogenase 2 (Homo sapiens) (UniProt O94788). The experiment can be described thus: qHTS for Inhibitors of the Aldehyde Dehydrogenase Family (ALDH1A2) Confirmation screens (AID 2061314). Note: nearly all actives have a fitted effect of over 65% in size. Note: potency is the fitted concentration of half-maximal effect. To be noted: ALDH1A2 enzyme inhibition qHTS confirmation; series mostly up to 45.9 µM.
Experiment [7] has as its target Aldehyde dehydrogenase 1A1 (Homo sapiens) (UniProt P00352). The experiment is described as follows: qHTS for Inhibitors of the Aldehyde Dehydrogenase Family (ALDH1A1) Confirmatory screens (AID 2061316). Note: potency is the fitted concentration of half-maximal effect; nearly all actives have a fitted effect of over 65% in size. To be noted: ALDH inhibition qHTS; series mostly up to 47.3 µM.
In experiment [8] the target is Retinaldehyde dehydrogenase 3 (Homo sapiens) (UniProt P47895). The experiment is described as follows: qHTS for Inhibitors of the Aldehyde Dehydrogenase Family (ALDH1A3) Confirmatory screens (AID 2061311). Note: potency is the fitted concentration of half-maximal effect; nearly all actives have a fitted effect of over 60% in size. The following applies: ALDH inhibition qHTS; series mostly up to 46 µM.
Experiment [9] shares this target. The experiment is described as follows: qHTS for Inhibitors of the Aldehyde Dehydrogenase Family (ALDH1A3) Primary screen (AID 2061315). The following applies: ALDH inhibition qHTS; series mostly up to 56 µM.
Experiment [10] is described as follows: BET inhibitor-based combinations targeting novel dependencies in MECOM-rearranged (r) AML: SET-2 cell line (AID 2202231). Note: potency is the fitted concentration of half-maximal effect; nearly all actives have a fitted effect of over 35% in size. To be noted: SET-2 AML cells viability, CellTiter-Glo luminescence, 48 h; viability: stronger effect = lower value, concentration not given here. An outline of the steps:
(§1)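 AML cell lines seeded at 500 cells/well, treated with 11-point dose curves for 48 h. Viability by CellTiter-Glo luminescence, normalised to DMSO and empty wells; activity expressed as AUC and per-cell-line Z-transformed AUC.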
(In general: In ATP-based viability assays light output follows the ATP content of the culture.)

Experiment [11] is described as follows: BET inhibitor-based combinations targeting novel dependencies in MECOM-rearranged (r) AML: OCI-AML3 cell line (AID 2202232). Note: nearly all actives have a fitted effect of over 35% in size. To be noted: CellTiter-Glo luminescence, 48 h; Potency: OCI-AML3 viability; series mostly up to 46 µM. An outline of the steps:
as §1

Experiment [12] can be described thus: BET inhibitor-based combinations targeting novel dependencies in MECOM-rearranged (r) AML: HNT-34 cell line (AID 2202234). Note: nearly all actives have a fitted effect of over 35% in size. The following applies: HNT-34 AML viability, CellTiter-Glo luminescence, 48 h; series mostly up to 46 µM. An outline of the steps:
(§2)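 Cells at 500/well were exposed for 48 hr to MIPE v5.0 drugs as 11-point dose curves. Viability was read by CellTiter-Glo luminescence and normalized to DMSO and empty-well controls. Activity was expressed as AUC and per-cell-line Z-AUC.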

Experiment [13] in a line: BET inhibitor-based combinations targeting novel dependencies in MECOM-rearranged (r) AML: UCSD-AML1 cell line (AID 2202235). Note: nearly all actives have a fitted effect of over 40% in size. The following applies: UCSD-AML1 AML cells viability, CellTiter-Glo, 48 h; series mostly up to 46 µM. The method, boiled down:
as §2

The nature of experiment [14]: BET inhibitor-based combinations targeting novel dependencies in MECOM-rearranged (r) AML: AML-191 cell line (AID 2202236; note: nearly all actives have a fitted effect of over 35% in size). The following applies: AML-191 viability, CellTiter-Glo luminescence, 48 h; series mostly up to 46 µM. An outline of the steps: as §1
Experiment [15] is described as follows: BET inhibitor-based combinations targeting novel dependencies in MECOM-rearranged (r) AML: AML-194 cell line (AID 2202237; note: nearly all actives have a fitted effect of over 40% in size). To be noted: AML-194 (MECOM-r AML) viability, CellTiter-Glo, 48 h; series mostly up to 46 µM. An outline of the steps: as §1

On to `C[N+](C)(C)CCO`, for which the Potency entry in [1] and in experiment [2] was “inactive” throughout.

As to `CCCCCCC(=O)OC1CC(C)(C)NC(C)(C)C1`, the Potency result in [1] and in [2] was “inactive” each time.

Consider `COc1ccc(CN(CCN(C)C)c2ccccn2)cc1`, for which the Potency result in experiment [1] and in [2] was “inactive” in each case.

On to `CC(C)(C)OC(=O)N1CCN(c2cccc(NCc3ccc(-c4ccc(C#N)cc4)o3)c2)CC1`, for which the Potency in experiment [1] is 1780 nM (active); in [3], 1120 nM (active); in experiment [4], 1590 nM (active); in experiment [5], 282 nM (active); in experiment [7] it was 7120 nM (active). In addition, in [6], the Potency result is “inactive”.

Turning to `c1ccc2c(c1)CCCC2C1=NCCN1` (centres undefined), the Potency result in [1] and in experiment [2] was “inactive” in each case.

Regarding `CC(N=C(NC#N)Nc1ccncc1)C(C)(C)C` (centres undefined), the Potency result in experiment [1] and in experiment [2] was “inactive” each time.

For the compound `Cc1cn([C@H]2C=C[C@@H](CO)O2)c(=O)[nH]c1=O`, the Potency entry in experiment [1] and in experiment [2] was “inactive” in each case.

For `CC(C)(C)OC(=O)N1CCN(c2cnc(NCc3ccc(-c4ccc(C#N)cc4)o3)nc2)CC1`, the Potency is 1120 nM (active) in experiment [1]; 2240 nM (active) in experiment [3]; 5650 nM (active) in [4]; 15800 nM (active) in experiment [8]; 8960 nM (active) in experiment [6]; 10100 nM (active) in experiment [7]. In addition, the Potency entry in [9] is “inactive”.

On to `O=C1CCc2cc(OCCCCc3nnnn3C3CCCCC3)ccc2N1`, for which the Potency entry in [1], in experiment [11], in experiment [12], in experiment [13], in experiment [14] and in experiment [15] was “inactive” throughout. Moreover, the Potency is 631 nM (active) in [3], 631 nM (active) in [8], 7940 nM (active) in [6] and 16600 nM (active) in experiment [10].

Consider `CCOC(=O)C1CCN(c2ccc(NCc3ccc(-c4ccc(C#N)cc4)o3)cc2)CC1`, for which the Potency in experiment [1] is 355 nM (active); in experiment [3] it was 35.5 nM (active); in experiment [4] it was 634 nM (active); in experiment [8], 7080 nM (active); in experiment [6] it was 31600 nM (active); in [7], 7980 nM (active). Besides, the Potency result in experiment [5] is “inactive”.

Consider `CC(C)OC(=O)C(C)(C)Oc1ccc(C(=O)c2ccc(Cl)cc2)cc1`, for which the Potency entry in experiment [1] and in experiment [2] was “inactive” each time.
